# In a collection of fitness landscapes (doi:10.1016/j.celrep.2020.107928):
# Whole data set: some 81,000 sequences, median “one-hybrid fitness for binding parS DNA” near -0.17, cut for the highest 2% near 0.51. The entries come from a sample that favours the highest values as a whole.
# B1: Caulobacter ParB omega fusion; a variant is named by its letters at X, in order, B8GW30 (parent)
# chain: MESVVVGEPGMSEGRRGLGRGLSALLGEVDAAPAQAPGEQLGGSREAPIEILQRNPDQPRRTFREEDLEDLSNSIREKGVLQPILVRPSPDTAGEYQIVAGERAWRAAQRAGLKTVPIMVRELDDLAVLEIGIIENVQRADLNVLEEALSYKVLMEKFERTQENIAQTIGKSXSHVANXMRLLXLPDEVQSYLVSGELTAXHARAIAAAADPVALAKQIIEGGLSVRETEALARKAPNLSAGKSKGGRPPRVKDTDTQALESDLSSVLGLDVSIDHRGSTGTLTITYATLEQLDDLCNRLTRGI
# Variants of: B1
# Experiment: one-hybrid fitness for binding parS DNA (scaled: cognate 1, non-cognate 0); higher = stronger binding
# Details: with parS DNA site
# Outline: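 Selection: bacterial one-hybrid in E. coli USO, HIS3 reporter with the site 19 bp from the promoter, 48 hours at 37°C on M9-minus-histidine plus 0.1 mM IPTG and 5 mM 3-AT. Libraries were Caulobacter ParB with four randomised specificity codons, sequenced on Illumina before and after selection. Fitness is the rescaled log change in variant-to-wild-type read ratio, anchored to the cognate and non-cognate sites.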
row,Variant,one-hybrid fitness for binding parS DNA
1,KDHC,≤ 0.2
2,ISLY,≤ 0.2
3,LALC,≤ 0.2
4,LFYG,≤ 0.2
5,TPSE,≤ 0.2
6,GIAA,≤ 0.2
7,MCGR,≤ 0.2
8,RERC,0.334
9,RCDC,0.877
10,RCRC,0.863
11,RPDC,≤ 0.2
12,RSDD,≤ 0.2
13,RPRC,≤ 0.2
14,REDC,≤ 0.2
15,RSRF,0.281
16,RSRC,0.932
17,RSDC,0.773
18,RDRC,≤ 0.2
19,RSDN,0.313
20,AHPR,≤ 0.2
21,NQNV,≤ 0.2
22,QPDY,≤ 0.2
23,SCMC,≤ 0.2
24,LKGL,≤ 0.2
25,CAST,≤ 0.2

row,Variant,one-hybrid fitness for binding parS DNA
1,INPC,≤ 0.2
2,ETLI,≤ 0.2
3,FWGR,≤ 0.2
4,RHNS,0.864
5,RHNH,≤ 0.2
6,RHDP,≤ 0.2
7,RHDS,0.967
8,RHDH,≤ 0.2
9,RHND,≤ 0.2
10,SDHS,≤ 0.2
11,QQDM,≤ 0.2
12,MDNG,≤ 0.2
13,EESV,≤ 0.2
14,LGER,≤ 0.2
15,RQGL,≤ 0.2
16,RITD,≤ 0.2
17,RLTG,1.03
18,RCTG,1.02
19,RETG,0.249
20,RITP,≤ 0.2
21,RITG,0.997
22,RRTG,0.699
23,RLTD,≤ 0.2
24,RRTM,0.351
25,RLTQ,≤ 0.2

row,Variant,one-hybrid fitness for binding parS DNA
1,RRTK,≤ 0.2
2,RPTG,≤ 0.2
3,QTKN,≤ 0.2
4,DQEG,≤ 0.2
5,NHEC,≤ 0.2
6,QCPT,≤ 0.2
7,IMKR,≤ 0.2
8,GAMN,≤ 0.2
9,LESA,≤ 0.2
10,LGIT,≤ 0.2
11,SQRC,≤ 0.2
12,GQLN,≤ 0.2
13,NPSA,≤ 0.2
14,GPFR,≤ 0.2
15,RMTG,1.02
16,RHTG,0.967
17,DFTG,≤ 0.2
18,RHTK,≤ 0.2
19,RMTK,≤ 0.2
20,RHTD,≤ 0.2
21,RKTK,≤ 0.2
22,NFTG,≤ 0.2
23,RFTG,0.977
24,RKTR,≤ 0.2
25,RKTG,0.905

row,Variant,one-hybrid fitness for binding parS DNA
1,RMTH,0.218
2,ARLR,≤ 0.2
3,MAAN,≤ 0.2
4,VTYC,≤ 0.2
5,VAAS,≤ 0.2
6,WVLT,≤ 0.2
7,IAPF,≤ 0.2
8,QMYC,≤ 0.2
9,YLQA,≤ 0.2
10,IPAC,≤ 0.2
11,RSTN,0.461
12,RSTP,≤ 0.2
13,RTTR,≤ 0.2
14,RTTY,0.477
15,RTTG,1
16,RSTG,1
17,VSEV,≤ 0.2
18,PLGR,≤ 0.2
19,SLYF,≤ 0.2
20,HVAN,≤ 0.2
21,SESV,≤ 0.2
22,KMES,≤ 0.2
23,AYKT,≤ 0.2
24,HFLP,≤ 0.2
25,IRCS,≤ 0.2

row,Variant,one-hybrid fitness for binding parS DNA
1,RNKF,0.242
2,RNVT,0.514
3,RNVN,≤ 0.2
4,RNKR,≤ 0.2
5,RNVH,0.202
6,RNKT,0.819
7,NALR,≤ 0.2
8,TTTT,≤ 0.2
9,IISE,≤ 0.2
10,HKNW,≤ 0.2
11,PIET,≤ 0.2
12,ILAD,≤ 0.2
13,RHAS,0.933
14,RHAP,≤ 0.2
15,RHFD,≤ 0.2
16,RHAN,0.371
17,RHFS,0.965
18,RHFH,≤ 0.2
19,LHQT,≤ 0.2
20,RQFY,0.398
21,RQAC,0.947
22,RQFC,0.816
23,RQAQ,≤ 0.2
24,RQFM,0.279
25,RQAF,0.25

row,Variant,one-hybrid fitness for binding parS DNA
1,LNHR,≤ 0.2
2,ERQR,≤ 0.2
3,SWSW,≤ 0.2
4,TRLI,≤ 0.2
5,CQYS,≤ 0.2
6,LSGY,≤ 0.2
7,HRTK,≤ 0.2
8,RRMC,0.625
9,RPMC,≤ 0.2
10,RRMD,≤ 0.2
11,RLMC,0.992
12,RIMC,0.986
13,RRMH,≤ 0.2
14,RCMC,0.976
15,RIMD,0.234
16,RIMN,0.39
17,RDMC,≤ 0.2
18,RLMP,0.229
19,RLMH,0.291
20,IMTG,≤ 0.2
21,GAKE,≤ 0.2
22,CNSF,≤ 0.2
23,GRPA,≤ 0.2
24,CRST,≤ 0.2
25,IKCT,≤ 0.2

row,Variant,one-hybrid fitness for binding parS DNA
1,RMMN,0.435
2,RAMQ,≤ 0.2
3,RMMP,≤ 0.2
4,RMMC,0.992
5,RFMN,0.242
6,RFMD,≤ 0.2
7,RKMP,≤ 0.2
8,RFMC,0.824
9,RKMH,≤ 0.2
10,RKMC,0.897
11,RAMR,≤ 0.2
12,RAMC,0.956
13,TLMF,≤ 0.2
14,GTMC,≤ 0.2
15,LVSA,≤ 0.2
16,ITSK,≤ 0.2
17,DYWG,≤ 0.2
18,THDS,≤ 0.2
19,RKMK,≤ 0.2
20,YPLS,≤ 0.2
21,RSMC,0.928
22,RSMD,≤ 0.2
23,RHMC,0.908
24,RTMC,0.982
25,RTMN,0.433

row,Variant,one-hybrid fitness for binding parS DNA
1,RHMP,≤ 0.2
2,RSMP,≤ 0.2
3,RTMP,≤ 0.2
4,RHMN,0.389
5,AGSI,≤ 0.2
6,PTDS,≤ 0.2
7,FNHS,≤ 0.2
8,TAPE,≤ 0.2
9,GYWS,≤ 0.2
10,EPIG,≤ 0.2
11,PHQC,≤ 0.2
12,MHER,≤ 0.2
13,KLAC,≤ 0.2
14,REYS,0.287
15,RERH,≤ 0.2
16,REVG,≤ 0.2
17,REKG,0.533
18,REKS,0.66
19,REYG,≤ 0.2
20,RERS,0.529
21,REVS,≤ 0.2
22,REKN,≤ 0.2
23,QTIM,≤ 0.2
24,KYAR,≤ 0.2
25,EYFS,≤ 0.2

row,Variant,one-hybrid fitness for binding parS DNA
1,PLFV,≤ 0.2
2,VHQV,≤ 0.2
3,TPHK,≤ 0.2
4,RYHK,≤ 0.2
5,RYCN,0.382
6,RYNG,0.975
7,RYNY,0.466
8,RYYG,0.997
9,RYCG,0.974
10,RYHG,1
11,RYHQ,≤ 0.2
12,RYCD,≤ 0.2
13,RYYN,0.383
14,RYYH,≤ 0.2
15,RYNK,≤ 0.2
16,IKAI,≤ 0.2
17,HHKY,≤ 0.2
18,RSDE,≤ 0.2
19,FGTM,≤ 0.2
20,PPRW,≤ 0.2
21,KGNG,≤ 0.2
22,QLTS,≤ 0.2
23,DASE,≤ 0.2
24,GPYH,0.233
25,GWLC,≤ 0.2

row,Variant,one-hybrid fitness for binding parS DNA
1,EELW,≤ 0.2
2,SCTR,≤ 0.2
3,IRQT,≤ 0.2
4,VEHR,≤ 0.2
5,RYLM,0.324
6,RYLY,0.462
7,RYWG,0.89
8,RYGG,0.97
9,RYSP,≤ 0.2
10,RYWK,≤ 0.2
11,RYGF,0.205
12,RYWQ,≤ 0.2
13,RYLG,0.986
14,RYSG,0.984
15,RYGR,≤ 0.2
16,RYSD,≤ 0.2
17,AIYV,≤ 0.2
18,RKII,≤ 0.2
19,QIVC,≤ 0.2
20,KAHG,≤ 0.2
21,VQHT,≤ 0.2
22,HLQY,≤ 0.2
23,RYRP,≤ 0.2
24,RYDG,0.913
25,RYRG,0.92

row,Variant,one-hybrid fitness for binding parS DNA
1,RYDH,≤ 0.2
2,RYQM,0.31
3,RYDP,≤ 0.2
4,RYRH,≤ 0.2
5,RYQF,0.207
6,RYQG,0.971
7,SLFE,≤ 0.2
8,WPSR,≤ 0.2
9,QMHP,≤ 0.2
10,VYQY,≤ 0.2
11,SHPH,≤ 0.2
12,RWNQ,≤ 0.2
13,RWET,0.437
14,RWIT,0.387
15,RWAT,0.614
16,RWNT,0.682
17,RWDT,0.512
18,RWNY,0.339
19,RWRT,0.722
20,RWAR,≤ 0.2
21,RWFT,0.497
22,PRFH,≤ 0.2
23,HAWM,≤ 0.2
24,IKVG,≤ 0.2
25,EEHS,≤ 0.2

row,Variant,one-hybrid fitness for binding parS DNA
1,NPMG,≤ 0.2
2,CKHA,≤ 0.2
3,GRFC,≤ 0.2
4,PTDC,≤ 0.2
5,AWVV,≤ 0.2
6,DFLV,≤ 0.2
7,TRVH,≤ 0.2
8,KVCE,≤ 0.2
9,NTDV,≤ 0.2
10,SNDS,≤ 0.2
11,RWYT,0.596
12,RWCY,≤ 0.2
13,RWGT,0.548
14,RWCT,0.611
15,RWPT,0.284
16,RWHT,0.655
17,RWWT,0.507
18,RWCF,≤ 0.2
19,PDGT,≤ 0.2
20,PKSV,≤ 0.2
21,QRHM,≤ 0.2
22,THKG,≤ 0.2
23,MWHG,≤ 0.2
24,YDRG,≤ 0.2
25,TVTH,≤ 0.2

row,Variant,one-hybrid fitness for binding parS DNA
1,GSYT,≤ 0.2
2,MYQT,≤ 0.2
3,GLVV,≤ 0.2
4,RWST,0.665
5,RWQD,≤ 0.2
6,RWLT,0.556
7,RWKT,0.811
8,RWVT,0.43
9,RWKQ,≤ 0.2
10,RWQT,0.618
11,RWQN,0.264
12,RWSD,≤ 0.2
13,RWSN,0.318
